Laboratory results as given in paper PMC11006913.

Experiments:
Assay in all cases: PBM; 200 nM protein, PBS
Conditions in all cases: dsDNA, one strand shown
[1] = biological target: HESX1 (Homo sapiens, UniProt Q9UBX0 95-180, R165K)
[2] = biological target: SHOX (Homo sapiens, UniProt O15266 103-189)
[3] = biological target: ALX4 (Homo sapiens, UniProt Q9H161 200-286, Q225E)
[4] = biological target: HESX1 (Homo sapiens, UniProt Q9UBX0 95-180)
[5] = biological target: MSX2 (Homo sapiens, UniProt P35548 130-214, R199I)
[6] = biological target: ALX1 (Homo sapiens, UniProt Q15699 118-204, L144V)
[7] = biological target: ALX3 (Homo sapiens, UniProt O95076 139-225, N203Q)
[8] = biological target: SHOX (Homo sapiens, UniProt O15266 103-189, R173C)
[9] = biological target: ALX1 (Homo sapiens, UniProt Q15699 118-204, L144R)
[10] = biological target: ALX3 (Homo sapiens, UniProt O95076 139-225)
[11] = biological target: PROP1 (Homo sapiens, UniProt O75360 56-141)
[12] = biological target: HESX1 (Homo sapiens, UniProt Q9UBX0 95-180, R109Q)
[13] = biological target: PROP1 (Homo sapiens, UniProt O75360 56-141, R99H)
[14] = biological target: ALX3 (Homo sapiens, UniProt O95076 139-225, L168Q)
[15] = biological target: HESX1 (Homo sapiens, UniProt Q9UBX0 95-180, P111T)
[16] = biological target: ALX3 (Homo sapiens, UniProt O95076 139-225, L168V)
[17] = biological target: PROP1 (Homo sapiens, UniProt O75360 56-141, F88S)
[18] = biological target: HESX1 (Homo sapiens, UniProt Q9UBX0 95-180, F115L)
[19] = biological target: ALX1 (Homo sapiens, UniProt Q15699 118-204)
[20] = biological target: ALX3 (Homo sapiens, UniProt O95076 139-225, N203S)
ALX3 (Homo sapiens, UniProt O95076 139-225, N203S), sequence (O95076 139-225 N203S): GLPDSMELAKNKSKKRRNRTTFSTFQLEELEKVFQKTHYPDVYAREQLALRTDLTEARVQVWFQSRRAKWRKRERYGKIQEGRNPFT

MSX2, sequence (P35548 130-214 R199I): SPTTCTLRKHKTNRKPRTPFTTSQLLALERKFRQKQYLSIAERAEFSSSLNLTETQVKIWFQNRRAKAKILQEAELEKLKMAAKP
PROP1 (Homo sapiens, UniProt O75360 56-141), sequence (O75360 56-141): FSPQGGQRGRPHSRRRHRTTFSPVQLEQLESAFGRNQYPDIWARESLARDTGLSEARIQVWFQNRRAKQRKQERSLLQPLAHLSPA
HESX1 (Homo sapiens, UniProt Q9UBX0 95-180, R165K), sequence (Q9UBX0 95-180 R165K): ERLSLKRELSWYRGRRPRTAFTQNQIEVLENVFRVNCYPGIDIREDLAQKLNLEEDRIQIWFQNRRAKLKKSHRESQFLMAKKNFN
HESX1 (Homo sapiens, UniProt Q9UBX0 95-180, F115L), sequence (Q9UBX0 95-180 F115L): as the sequence (Q9UBX0 95-180 R165K) above, with F21L, K71R counted along it
SHOX (Homo sapiens, UniProt O15266 103-189), sequence (O15266 103-189): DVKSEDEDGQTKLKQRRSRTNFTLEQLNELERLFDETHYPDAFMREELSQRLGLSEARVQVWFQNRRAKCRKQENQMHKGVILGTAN
HESX1 (Homo sapiens, UniProt Q9UBX0 95-180), sequence (Q9UBX0 95-180): as the sequence (Q9UBX0 95-180 R165K) above, with K71R counted along it
HESX1 (Homo sapiens, UniProt Q9UBX0 95-180, P111T), sequence (Q9UBX0 95-180 P111T): as the sequence (Q9UBX0 95-180 R165K) above, with P17T, K71R counted along it
ALX3 (Homo sapiens, UniProt O95076 139-225, L168V), sequence (O95076 139-225 L168V): as the sequence (O95076 139-225 N203S) above, with L30V, S65N counted along it
PROP1 (Homo sapiens, UniProt O75360 56-141, F88S), sequence (O75360 56-141 F88S): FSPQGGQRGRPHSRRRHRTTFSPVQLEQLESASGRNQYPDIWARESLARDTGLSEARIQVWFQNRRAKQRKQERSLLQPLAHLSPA
ALX4, sequence (Q9H161 200-286 Q225E): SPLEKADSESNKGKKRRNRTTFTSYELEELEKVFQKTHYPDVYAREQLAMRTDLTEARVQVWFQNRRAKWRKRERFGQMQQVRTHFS
ALX1 (Homo sapiens, UniProt Q15699 118-204), sequence (Q15699 118-204): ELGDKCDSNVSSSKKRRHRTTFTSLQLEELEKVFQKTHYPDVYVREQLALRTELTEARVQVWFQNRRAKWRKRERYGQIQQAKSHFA
ALX3 (Homo sapiens, UniProt O95076 139-225), sequence (O95076 139-225): as the sequence (O95076 139-225 N203S) above, with S65N counted along it
SHOX (Homo sapiens, UniProt O15266 103-189, R173C), sequence (O15266 103-189 R173C): as the sequence (O15266 103-189) above, with R71C counted along it
ALX3 (Homo sapiens, UniProt O95076 139-225, N203Q), sequence (O95076 139-225 N203Q): as the sequence (O95076 139-225 N203S) above, with S65Q counted along it
ALX1 (Homo sapiens, UniProt Q15699 118-204, L144V), sequence (Q15699 118-204 L144V): as the sequence (Q15699 118-204) above, with L27V counted along it
ALX1 (Homo sapiens, UniProt Q15699 118-204, L144R), sequence (Q15699 118-204 L144R): as the sequence (Q15699 118-204) above, with L27R counted along it
HESX1 (Homo sapiens, UniProt Q9UBX0 95-180, R109Q), sequence (Q9UBX0 95-180 R109Q): as the sequence (Q9UBX0 95-180 R165K) above, with R15Q, K71R counted along it
PROP1 (Homo sapiens, UniProt O75360 56-141, R99H), sequence (O75360 56-141 R99H): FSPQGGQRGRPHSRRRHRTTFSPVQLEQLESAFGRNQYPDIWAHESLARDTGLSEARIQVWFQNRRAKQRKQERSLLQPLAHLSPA
ALX3 (Homo sapiens, UniProt O95076 139-225, L168Q), sequence (O95076 139-225 L168Q): as the sequence (O95076 139-225 N203S) above, with L30Q, S65N counted along it

GTCAATTA
binding signal [1]: 13.1 upbm affinity estimate (log intensity, higher = more binding, comparable within an allelic series)
binding signal [2]: 12.4 upbm affinity estimate (log intensity, higher = more binding, comparable within an allelic series)
binding signal [3]: 13.4 upbm affinity estimate (log intensity, higher = more binding, comparable within an allelic series)
binding signal [4]: 13.1 upbm affinity estimate (log intensity, higher = more binding, comparable within an allelic series)
binding signal [5]: 12.6 upbm affinity estimate (log intensity, higher = more binding, comparable within an allelic series)
binding signal [6]: 11.8 upbm affinity estimate (log intensity, higher = more binding, comparable within an allelic series)
binding signal [7]: 8.23 upbm affinity estimate (log intensity, higher = more binding, comparable within an allelic series)
binding signal [8]: 9.5 upbm affinity estimate (log intensity, higher = more binding, comparable within an allelic series)
binding signal [9]: 11.4 upbm affinity estimate (log intensity, higher = more binding, comparable within an allelic series)
binding signal [10]: 12.5 upbm affinity estimate (log intensity, higher = more binding, comparable within an allelic series)
binding signal [11]: 11.4 upbm affinity estimate (log intensity, higher = more binding, comparable within an allelic series)
binding signal [12]: 9.32 upbm affinity estimate (log intensity, higher = more binding, comparable within an allelic series)
binding signal [13]: 11.8 upbm affinity estimate (log intensity, higher = more binding, comparable within an allelic series)
binding signal [14]: 10.7 upbm affinity estimate (log intensity, higher = more binding, comparable within an allelic series)
binding signal [15]: 11.6 upbm affinity estimate (log intensity, higher = more binding, comparable within an allelic series)
binding signal [16]: 10.1 upbm affinity estimate (log intensity, higher = more binding, comparable within an allelic series)
binding signal [17]: 7.62 upbm affinity estimate (log intensity, higher = more binding, comparable within an allelic series)
binding signal [18]: 7.69 upbm affinity estimate (log intensity, higher = more binding, comparable within an allelic series)
binding signal [19]: 12.4 upbm affinity estimate (log intensity, higher = more binding, comparable within an allelic series)
binding signal [20]: 8.41 upbm affinity estimate (log intensity, higher = more binding, comparable within an allelic series)

AAATTAAT
binding signal [1]: 11.7 upbm affinity estimate (log intensity, higher = more binding, comparable within an allelic series)
binding signal [2]: 11.9 upbm affinity estimate (log intensity, higher = more binding, comparable within an allelic series)
binding signal [3]: 13.3 upbm affinity estimate (log intensity, higher = more binding, comparable within an allelic series)
binding signal [4]: 11.5 upbm affinity estimate (log intensity, higher = more binding, comparable within an allelic series)
binding signal [5]: 12.2 upbm affinity estimate (log intensity, higher = more binding, comparable within an allelic series)
binding signal [6]: 11.9 upbm affinity estimate (log intensity, higher = more binding, comparable within an allelic series)
binding signal [7]: 8.56 upbm affinity estimate (log intensity, higher = more binding, comparable within an allelic series)
binding signal [8]: 9.34 upbm affinity estimate (log intensity, higher = more binding, comparable within an allelic series)
binding signal [9]: 11.6 upbm affinity estimate (log intensity, higher = more binding, comparable within an allelic series)
binding signal [10]: 12.5 upbm affinity estimate (log intensity, higher = more binding, comparable within an allelic series)
binding signal [11]: 11.2 upbm affinity estimate (log intensity, higher = more binding, comparable within an allelic series)
binding signal [12]: 8.9 upbm affinity estimate (log intensity, higher = more binding, comparable within an allelic series)
binding signal [13]: 10.9 upbm affinity estimate (log intensity, higher = more binding, comparable within an allelic series)
binding signal [14]: 10.6 upbm affinity estimate (log intensity, higher = more binding, comparable within an allelic series)
binding signal [15]: 10.4 upbm affinity estimate (log intensity, higher = more binding, comparable within an allelic series)
binding signal [16]: 10 upbm affinity estimate (log intensity, higher = more binding, comparable within an allelic series)
binding signal [17]: 7.7 upbm affinity estimate (log intensity, higher = more binding, comparable within an allelic series)
binding signal [18]: 7.97 upbm affinity estimate (log intensity, higher = more binding, comparable within an allelic series)
binding signal [19]: 12.5 upbm affinity estimate (log intensity, higher = more binding, comparable within an allelic series)
binding signal [20]: 8.72 upbm affinity estimate (log intensity, higher = more binding, comparable within an allelic series)

ATTAATAG
binding signal [1]: 10.6 upbm affinity estimate (log intensity, higher = more binding, comparable within an allelic series)
binding signal [4]: 10.6 upbm affinity estimate (log intensity, higher = more binding, comparable within an allelic series)
binding signal [7]: 8.58 upbm affinity estimate (log intensity, higher = more binding, comparable within an allelic series)
binding signal [12]: 8.2 upbm affinity estimate (log intensity, higher = more binding, comparable within an allelic series)
binding signal [15]: 9.29 upbm affinity estimate (log intensity, higher = more binding, comparable within an allelic series)
binding signal [18]: 7.97 upbm affinity estimate (log intensity, higher = more binding, comparable within an allelic series)

TAATTGCA
binding signal [1]: 12 upbm affinity estimate (log intensity, higher = more binding, comparable within an allelic series)
binding signal [2]: 11.4 upbm affinity estimate (log intensity, higher = more binding, comparable within an allelic series)
binding signal [4]: 12.1 upbm affinity estimate (log intensity, higher = more binding, comparable within an allelic series)
binding signal [5]: 13 upbm affinity estimate (log intensity, higher = more binding, comparable within an allelic series)
binding signal [8]: 9.1 upbm affinity estimate (log intensity, higher = more binding, comparable within an allelic series)
binding signal [11]: 11.1 upbm affinity estimate (log intensity, higher = more binding, comparable within an allelic series)
binding signal [12]: 8.74 upbm affinity estimate (log intensity, higher = more binding, comparable within an allelic series)
binding signal [13]: 11.1 upbm affinity estimate (log intensity, higher = more binding, comparable within an allelic series)
binding signal [14]: 10.2 upbm affinity estimate (log intensity, higher = more binding, comparable within an allelic series)
binding signal [15]: 10.6 upbm affinity estimate (log intensity, higher = more binding, comparable within an allelic series)
binding signal [17]: 7.7 upbm affinity estimate (log intensity, higher = more binding, comparable within an allelic series)
binding signal [18]: 7.5 upbm affinity estimate (log intensity, higher = more binding, comparable within an allelic series)

ATAATTAG
binding signal [1]: 13.4 upbm affinity estimate (log intensity, higher = more binding, comparable within an allelic series)
binding signal [2]: 13 upbm affinity estimate (log intensity, higher = more binding, comparable within an allelic series)
binding signal [3]: 14.2 upbm affinity estimate (log intensity, higher = more binding, comparable within an allelic series)
binding signal [4]: 13.4 upbm affinity estimate (log intensity, higher = more binding, comparable within an allelic series)
binding signal [5]: 13.2 upbm affinity estimate (log intensity, higher = more binding, comparable within an allelic series)
binding signal [6]: 12.3 upbm affinity estimate (log intensity, higher = more binding, comparable within an allelic series)
binding signal [7]: 8.56 upbm affinity estimate (log intensity, higher = more binding, comparable within an allelic series)
binding signal [8]: 10.3 upbm affinity estimate (log intensity, higher = more binding, comparable within an allelic series)
binding signal [9]: 11.9 upbm affinity estimate (log intensity, higher = more binding, comparable within an allelic series)
binding signal [10]: 12.9 upbm affinity estimate (log intensity, higher = more binding, comparable within an allelic series)
binding signal [11]: 12.1 upbm affinity estimate (log intensity, higher = more binding, comparable within an allelic series)
binding signal [12]: 9.82 upbm affinity estimate (log intensity, higher = more binding, comparable within an allelic series)
binding signal [13]: 12.1 upbm affinity estimate (log intensity, higher = more binding, comparable within an allelic series)
binding signal [14]: 11.2 upbm affinity estimate (log intensity, higher = more binding, comparable within an allelic series)
binding signal [15]: 12 upbm affinity estimate (log intensity, higher = more binding, comparable within an allelic series)
binding signal [16]: 10.8 upbm affinity estimate (log intensity, higher = more binding, comparable within an allelic series)
binding signal [17]: 7.99 upbm affinity estimate (log intensity, higher = more binding, comparable within an allelic series)
binding signal [18]: 8.28 upbm affinity estimate (log intensity, higher = more binding, comparable within an allelic series)
binding signal [19]: 12.9 upbm affinity estimate (log intensity, higher = more binding, comparable within an allelic series)
binding signal [20]: 8.75 upbm affinity estimate (log intensity, higher = more binding, comparable within an allelic series)
